Experiment [1] concerns the target human RAR-related Orphan Receptor gamma (RORg), RORC (gene 6097) (UniProt P51449). As to the kind of experiment: ATG_RORg_TRANS: Attagene TRANS-FACTORIAL HepG2 Assay for human RAR-related Orphan Receptor gamma (RORg) (AID 2283011; active = hit-call score of the fitted dose curve at least 0.9, where 1 is the maximum). Put shortly: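 Readout: reporter transcript induction (RT-PCR, fluorescent primer extension, capillary electrophoresis) after 24 h compound exposure of transiently transfected HepG2 cells carrying a RORg-Gal4 chimera and GAL4-UAS reporters; DMSO served as baseline, with increasing signal fitted.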

In experiment [2] the target is human Retinoid X Receptor beta (RXRb), RXRB (gene 6257) (UniProt P28702). As to the kind of experiment: ATG_RXRb_TRANS: Attagene TRANS-FACTORIAL HepG2 Assay for human Retinoid X Receptor beta (RXRb) (AID 2283013; active = hit-call score of the fitted dose curve at least 0.9, where 1 is the maximum). Put shortly:
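Multiplexed TRANS reporter assay in HepG2; 24 h dosing; reporter mRNA by RT-PCR/CE fluorescence; gain-of-signal relative to DMSO.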

Read-out in experiment [3]: E-selectin (Homo sapiens) (UniProt P16581)
The experiment is described as follows: BSK_3C_Eselectin: BioMAP Diversity Plus: 3C Assay for Eselectin Biomarker Activity (AID 2283015).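 As to outcome: cell surface E-selectin protein quantified by ELISA 24 h after dosing.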 The following applies: primary human endothelial cells (HUVEC); actives raise or lower the signal. The procedure, abridged: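 Primary human umbilical vein endothelial cells (3C system) were dosed with chemical and cell-surface E-selectin measured by ELISA 24 h later. Bidirectional curve fitting used DMSO as negative control and baseline.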

Read-out in experiment [4]: Interleukin-1 alpha (IL1a), IL1A (gene 3552)
As to the kind of experiment: BSK_BE3C_IL1a: BioMAP Diversity Plus: BE3C Assay for Interleukin-1 alpha (IL1a) Biomarker Activity (AID 2283016). Particulars: primary human bronchial epithelial cells; actives raise or lower the signal. The procedure, abridged:
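Cultures of primary human bronchial epithelial cells receive test chemical. After 24 h, IL-1a is quantified by ELISA, while parallel wells are fixed in TCA and SRB-stained for total protein. Changes in either direction are fitted relative to DMSO.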

Read-out in experiment [5]: Monocyte Chemoattractant Protein-1 (MCP1), CCL2 (gene 6347)
The experiment is described as follows: BSK_3C_MCP1: BioMAP Diversity Plus: 3C Assay for Monocyte Chemoattractant Protein-1 (MCP1) Biomarker Activity (AID 2283017). The following applies: primary human endothelial cells (HUVEC); actives raise or lower the signal. Put shortly:
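Primary human umbilical vein endothelial cells (3C system) were exposed to test chemical for 24 h, after which MCP-1 was quantified by ELISA. Activity was fitted bidirectionally against DMSO as negative control and baseline.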

Read-out in experiment [6]: Monocyte Chemoattractant Protein-1 (MCP1), CCL2 (gene 6347)
As to the kind of experiment: BSK_4H_MCP1: BioMAP Diversity Plus: 4H Assay for Monocyte Chemoattractant Protein-1 (MCP1) Biomarker Activity (AID 2283018). Particulars: primary human endothelial cells (HUVEC); actives raise or lower the signal. The procedure, abridged:
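Readout: MCP-1 ELISA on compound-treated HUVEC, sampled 24 h post-dosing. Baseline and negative control DMSO; bidirectional fit. Overt toxicity checked alongside by sulforhodamine B protein staining at time of biomarker measurement.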

Read-out in experiment [7]: Human Leukocyte Antigen - DR isotype (HLADR), HLA-DRA (gene 3122)
As to the kind of experiment: BSK_3C_HLADR: BioMAP Diversity Plus: 3C Assay for Human Leukocyte Antigen - DR isotype (HLADR) Biomarker Activity (AID 2283019).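 As to outcome: ELISA of cell-surface HLA-DR on HUVEC 24 h after dosing.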 Particulars: primary human endothelial cells (HUVEC); actives raise or lower the signal. Put shortly:
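Primary human umbilical vein endothelial cells (3C system) were dosed with compound and cell-surface HLA-DR was quantified by ELISA at 24 h. Activity was fitted bidirectionally against DMSO as negative control and baseline.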

Read-out in experiment [8]: Interleukin-8 (IL8), CXCL8 (gene 3576)
As to the kind of experiment: BSK_3C_IL8: BioMAP Diversity Plus: 3C Assay for Interleukin-8 (IL8) Biomarker Activity (AID 2283020). Particulars: primary human endothelial cells (HUVEC); actives raise or lower the signal. Put shortly: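 Human vascular endothelial cells (umbilical vein) in the 3C system; IL-8 level detected by ELISA at 24 h post-dose, with DMSO as baseline.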

Experiment [9] deals with human Vitamin D Receptor (VDR), VDR (gene 7421) (UniProt P11473). As to the kind of experiment: ATG_VDR_TRANS: Attagene TRANS-FACTORIAL HepG2 Assay for human Vitamin D Receptor (VDR) (AID 2283022; active = hit-call score of the fitted dose curve at least 0.9, where 1 is the maximum). Put shortly: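 HepG2 cells were transiently transfected with multiple GAL4-UAS reporter units, so signal reflects exogenous chimeric receptor-Gal4 activity. After 24 h compound exposure, reporter mRNA was measured by RT-PCR, fluorescent labelling and capillary electrophoresis, fitted for gain of signal versus DMSO.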
Chain of human Vitamin D Receptor (VDR), VDR (gene 7421) (P11473 whole entry, looked up, the tested form may be a part): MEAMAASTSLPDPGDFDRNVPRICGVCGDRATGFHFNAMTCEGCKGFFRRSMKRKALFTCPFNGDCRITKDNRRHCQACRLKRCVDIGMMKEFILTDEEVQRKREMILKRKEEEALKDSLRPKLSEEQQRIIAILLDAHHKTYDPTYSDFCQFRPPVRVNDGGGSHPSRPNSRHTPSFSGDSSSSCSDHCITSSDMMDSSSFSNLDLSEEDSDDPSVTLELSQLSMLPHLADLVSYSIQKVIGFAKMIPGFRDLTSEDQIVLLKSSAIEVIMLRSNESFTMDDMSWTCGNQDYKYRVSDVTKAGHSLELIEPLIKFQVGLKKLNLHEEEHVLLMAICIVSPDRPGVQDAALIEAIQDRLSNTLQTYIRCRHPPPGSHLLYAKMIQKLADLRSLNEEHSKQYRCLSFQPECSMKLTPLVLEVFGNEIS

Experiment [10] can be described thus: BSK_3C_SRB: Viability Assessment in the BioMAP Diversity Plus: 3C Assay (AID 2283023).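 Also: fitted both ways against DMSO so a hit may be signal rise or drop.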 Particulars: primary human endothelial cells (HUVEC). Put shortly: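 Primary human umbilical vein endothelial cells in the 3C system were read 24 h after compound dosing. Total protein was stained with 0.1% sulforhodamine B after 10% TCA fixation and read at 560 nm, with bidirectional fitting against DMSO as baseline.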

Read-out in experiment [11]: Matrix Metallopeptidase 1 (MMP1), MMP1 (gene 4312)
As to the kind of experiment: BSK_BE3C_MMP1: BioMAP Diversity Plus: BE3C Assay for Matrix Metallopeptidase 1 (MMP1) Biomarker Activity (AID 2283024). The following applies: primary human bronchial epithelial cells; actives raise or lower the signal. Put shortly:
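Dose cells, wait 24 h, run MMP1 ELISA; cells are human bronchial epithelial primaries. Both increases and decreases relative to DMSO counted.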

Experiment [12] can be described thus: BSK_3C_Vis: BioMAP Diversity Plus: 3C Assay for Morphology Visualization (AID 2283025).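 Also: fitted both ways so gain or loss versus DMSO counts.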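 As to AC50: light microscopy image of cell morphology used as background control.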 The following applies: primary human endothelial cells (HUVEC). The procedure, abridged:
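Endothelial cells from human umbilical vein were treated with test chemicals for 24 h and inspected by light microscopy for changes in cell conformation.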

Read-out in experiment [13]: Pselectin, SELP (gene 6403)
The experiment is described as follows: BSK_4H_Pselectin: BioMAP Diversity Plus: 4H Assay for Pselectin Biomarker Activity (AID 2283026). The following applies: primary human endothelial cells (HUVEC); actives raise or lower the signal. The procedure, abridged:
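Human vascular endothelium from umbilical vein; P-selectin measured by ELISA at 24 h post-dose, with cytotoxicity checked by sulforhodamine B total-protein staining in parallel cultures (0.1% SRB after 10% TCA fixation, read at 560 nm).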

Experiment [14] is described as follows: BSK_4H_SRB: Viability Assessment in the BioMAP Diversity Plus: 4H Assay (AID 2283027).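 Also: cells exposed to compound for 24 h before staining.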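 As to AC50: curves fitted both ways versus DMSO so AC50 may be loss or gain.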 Particulars: primary human endothelial cells (HUVEC). Put shortly: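 Human umbilical vein endothelial cells were dosed with chemical and, after 24 h, fixed with 10% TCA, stained with 0.1% sulforhodamine B, and read at 560 nm to give total protein as a cytotoxicity measure. Bidirectional fitting relative to DMSO control.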

Read-out in experiment [15]: Thrombomodulin, THBD (gene 7056)
The experiment is described as follows: BSK_3C_Thrombomodulin: BioMAP Diversity Plus: 3C Assay for Thrombomodulin Biomarker Activity (AID 2283029). Particulars: primary human endothelial cells (HUVEC); actives raise or lower the signal. Put shortly: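 Thrombomodulin ELISA, human primary HUVEC, 24 h post-dose; data fitted in both directions relative to DMSO.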

Read-out in experiment [16]: Urokinase-type plasminogen activator receptor (uPAR), PLAUR (gene 5329)
As to the kind of experiment: BSK_4H_uPAR: BioMAP Diversity Plus: 4H Assay for Urokinase-type plasminogen activator receptor (uPAR) Biomarker Activity (AID 2283030). Particulars: primary human endothelial cells (HUVEC); actives raise or lower the signal. Put shortly:
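Primary human umbilical vein endothelial cells were exposed to chemical for 24 h before cell-surface uPAR was quantified by ELISA. Activity was fitted bidirectionally against the DMSO negative control baseline.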

Read-out in experiment [17]: Monokine induced gamma interferon (MIG), CXCL9 (gene 4283)
The experiment is described as follows: BSK_3C_MIG: BioMAP Diversity Plus: 3C Assay for Monokine induced gamma interferon (MIG) Biomarker Activity (AID 2283021). The following applies: primary human endothelial cells (HUVEC); actives raise or lower the signal. The procedure, abridged: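 After 24 h of treatment, human umbilical vein endothelial cultures (3C system) had their MIG biomarker level determined by ELISA, with DMSO serving as negative control.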

The target of experiment [18] is human Thyroid Receptor alpha (THRa1), THRA (gene 7067) (UniProt P10827). As to the kind of experiment: ATG_THRa1_TRANS: Attagene TRANS-FACTORIAL HepG2 Assay for human Thyroid Receptor alpha (THRa1) (AID 2283014; active = hit-call score of the fitted dose curve at least 0.9, where 1 is the maximum). The procedure, abridged: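 HepG2 cells transiently transfected with multiplexed GAL4-UAS reporter units for exogenous chimeric THRa1-Gal4; reporter mRNA measured 24 h after dosing by RT-PCR, 6-FAM labelling, HpaI digestion and capillary electrophoresis. Gain-of-signal fitted versus DMSO baseline.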
Chain of human Thyroid Receptor alpha (THRa1), THRA (gene 7067) (P10827 whole entry, looked up, the tested form may be a part): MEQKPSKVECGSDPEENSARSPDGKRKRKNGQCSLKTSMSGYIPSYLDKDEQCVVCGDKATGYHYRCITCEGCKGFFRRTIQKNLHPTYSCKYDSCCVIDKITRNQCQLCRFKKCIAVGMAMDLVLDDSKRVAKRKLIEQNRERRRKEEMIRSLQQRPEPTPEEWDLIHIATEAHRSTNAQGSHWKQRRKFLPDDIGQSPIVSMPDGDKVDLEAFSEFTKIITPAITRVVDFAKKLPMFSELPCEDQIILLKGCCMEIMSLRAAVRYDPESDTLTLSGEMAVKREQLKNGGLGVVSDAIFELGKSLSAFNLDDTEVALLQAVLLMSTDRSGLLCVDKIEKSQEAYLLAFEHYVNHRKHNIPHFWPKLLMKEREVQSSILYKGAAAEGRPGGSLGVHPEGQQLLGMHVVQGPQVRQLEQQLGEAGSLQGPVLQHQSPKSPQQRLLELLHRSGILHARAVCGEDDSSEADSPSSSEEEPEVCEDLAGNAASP

Experiment [19] can be described thus: BSK_BE3C_SRB: Viability Assessment in the BioMAP Diversity Plus: BE3C Assay (AID 2283028).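 As to AC50: fitted both ways so AC50 may mark signal gain or loss versus DMSO.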 Particulars: primary human bronchial epithelial cells. Put shortly: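 Human primary bronchial epithelial cells were exposed to test chemicals for 24 h. Total protein in parallel cultures was then measured by staining with 0.1% sulforhodamine B after 10% TCA fixation, with absorbance read at 560 nm. Activity was fitted bidirectionally against DMSO.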

Structures are written as SMILES. Records with an inconclusive call do not appear. Active and inactive are the calls of the source. The calls were made as follows, unless noted: active = hit-call score of the fitted dose curve at least 0.9, where 1 is the maximum; inactive = score below 0.9.

These results are taken from PubChem BioAssay (EPA / NIEHS).

Chain of human Retinoid X Receptor beta (RXRb), RXRB (gene 6257) (P28702 whole entry, looked up): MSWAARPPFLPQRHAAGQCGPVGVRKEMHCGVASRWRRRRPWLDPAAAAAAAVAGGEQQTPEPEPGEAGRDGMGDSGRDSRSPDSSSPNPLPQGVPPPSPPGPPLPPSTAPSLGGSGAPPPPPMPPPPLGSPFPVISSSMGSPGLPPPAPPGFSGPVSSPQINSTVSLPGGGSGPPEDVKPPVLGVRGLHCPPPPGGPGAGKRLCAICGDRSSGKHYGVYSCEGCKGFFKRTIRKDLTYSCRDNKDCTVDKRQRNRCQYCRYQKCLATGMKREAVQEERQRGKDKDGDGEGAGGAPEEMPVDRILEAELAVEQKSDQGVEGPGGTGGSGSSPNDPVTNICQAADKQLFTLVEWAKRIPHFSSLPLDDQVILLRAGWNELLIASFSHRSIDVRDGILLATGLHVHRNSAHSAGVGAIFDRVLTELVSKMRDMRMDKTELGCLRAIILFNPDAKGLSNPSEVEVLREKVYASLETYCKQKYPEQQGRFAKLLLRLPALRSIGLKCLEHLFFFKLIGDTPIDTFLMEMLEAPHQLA
Chain of human RAR-related Orphan Receptor gamma (RORg), RORC (gene 6097) (P51449 whole entry, looked up, the tested form may be a part): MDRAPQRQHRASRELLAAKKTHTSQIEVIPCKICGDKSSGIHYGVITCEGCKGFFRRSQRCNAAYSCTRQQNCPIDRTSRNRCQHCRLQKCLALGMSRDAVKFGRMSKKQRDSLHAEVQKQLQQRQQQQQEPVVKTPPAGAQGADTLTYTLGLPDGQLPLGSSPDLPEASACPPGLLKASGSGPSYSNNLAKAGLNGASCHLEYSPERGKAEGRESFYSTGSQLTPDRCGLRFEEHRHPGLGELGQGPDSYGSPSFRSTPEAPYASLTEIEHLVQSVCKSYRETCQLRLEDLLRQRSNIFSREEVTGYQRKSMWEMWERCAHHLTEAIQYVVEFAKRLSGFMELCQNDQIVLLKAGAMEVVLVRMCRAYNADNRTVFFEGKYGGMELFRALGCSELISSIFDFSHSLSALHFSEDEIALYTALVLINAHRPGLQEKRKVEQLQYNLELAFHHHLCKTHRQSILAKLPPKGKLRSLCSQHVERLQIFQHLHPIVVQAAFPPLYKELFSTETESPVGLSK
Chain of E-selectin (Homo sapiens) (P16581 whole entry, looked up): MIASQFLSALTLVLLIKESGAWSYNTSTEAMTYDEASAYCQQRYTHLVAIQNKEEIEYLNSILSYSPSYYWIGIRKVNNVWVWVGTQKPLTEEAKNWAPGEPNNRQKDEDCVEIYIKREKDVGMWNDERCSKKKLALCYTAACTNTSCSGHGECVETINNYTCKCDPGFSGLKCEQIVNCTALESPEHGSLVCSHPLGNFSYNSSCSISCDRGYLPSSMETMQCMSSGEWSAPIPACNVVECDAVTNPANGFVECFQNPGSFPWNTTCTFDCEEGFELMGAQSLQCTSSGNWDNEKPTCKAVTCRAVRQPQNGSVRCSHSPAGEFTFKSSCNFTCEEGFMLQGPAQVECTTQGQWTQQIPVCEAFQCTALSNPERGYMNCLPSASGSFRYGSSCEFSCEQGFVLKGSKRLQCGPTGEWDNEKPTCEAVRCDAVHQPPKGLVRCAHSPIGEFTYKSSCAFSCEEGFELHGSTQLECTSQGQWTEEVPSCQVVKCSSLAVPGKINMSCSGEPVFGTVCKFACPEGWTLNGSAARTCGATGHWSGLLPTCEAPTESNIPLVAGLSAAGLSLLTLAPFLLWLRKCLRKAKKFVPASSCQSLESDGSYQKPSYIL

Regarding `Cc1oc(-c2ccccc2)nc1CCOc1cccc2c1ccn2CCC(=O)O`, the compound was classed as inactive in experiment [1], in experiment [3], in experiment [4], in experiment [5], in experiment [6] and in experiment [7]. In addition, the result in experiment [8], in experiment [9], in [10], in experiment [11], in [12] and in experiment [13] was inactive. The result in experiment [14], in experiment [15] and in [16] was inactive. For the same compound, in experiment [2], the AC50 was 8.2 µM (active).

Consider `CCOC(=O)C(C)(C)Oc1ccc(Cl)cc1`, for which the outcome in experiment [1], in experiment [2], in [3], in experiment [4], in experiment [5] and in experiment [6] was inactive. The outcome in [7], in experiment [8], in experiment [17], in [10], in experiment [11] and in [12] was inactive. Further, the outcome in experiment [13], in experiment [14], in experiment [15] and in [16] was inactive.

As for `CC(C)c1ccc(C(=O)N=C(N)N)cc1S(C)(=O)=O`, the result in experiment [1], in [18], in experiment [3], in [4], in [5] and in experiment [6] was inactive. Besides, the result in experiment [7], in experiment [8], in [17], in experiment [11], in experiment [12] and in [13] was inactive. The result in [14], in experiment [19], in experiment [15] and in experiment [16] was inactive.

On to `Cc1cc(=O)[nH]c(=S)[nH]1`, for which the compound was classed as inactive in experiment [1], in experiment [2], in experiment [3], in [4], in experiment [5] and in experiment [6]. For the same compound, the outcome in experiment [7], in [8], in experiment [17], in experiment [9], in [11] and in experiment [12] was inactive. Moreover, the outcome in experiment [13], in experiment [14], in experiment [19], in experiment [15] and in experiment [16] was inactive.

In the case of `CCCCC(CC)COC(=O)CC(C(=O)OCC(CC)CCCC)S(=O)(=O)O` (centres undefined), the result in [1], in [2], in experiment [9] and in experiment [15] was inactive. In addition, the AC50 in experiment [3] is 38.1 µM (active); in [4], 11.6 µM (active); in experiment [5], 31.4 µM (active); in experiment [6] it was 29.3 µM (active); in experiment [7] it was 37.9 µM (active); in experiment [8], 30.6 µM (active). Further, the AC50 in experiment [10] is 31.2 µM (active); in experiment [11], 10.2 µM (active); in [12] it was 37.5 µM (active); in experiment [13] it was 32.2 µM (active); in [14], 38 µM (active); in experiment [19] it was 6.46 µM (active). The AC50 in experiment [16] was 39 µM (active).

For `O=c1c(O)c(-c2ccc(O)c(O)c2)oc2cc(O)cc(O)c12`, the outcome in experiment [1], in [2], in [18], in [17], in [11] and in experiment [19] was inactive. For the same compound, in experiment [15], the outcome was inactive. Further, the AC50 in experiment [3] is 34.7 µM (active); in [4], 15.8 µM (active); in experiment [5] it was 15 µM (active); in experiment [6], 20 µM (active); in experiment [8] it was 14.5 µM (active); in [12], 37.5 µM (active). The AC50 is 16.6 µM (active) in experiment [13], 30.1 µM (active) in [14] and 33.6 µM (active) in experiment [16].

For the compound `C[C@]12C=CC(=O)C=C1CC[C@@H]1[C@@H]2C(=O)C[C@@]2(C)[C@H]1CC[C@]2(O)C(=O)CO`, the compound was classed as inactive in experiment [1], in [18], in experiment [3], in [4], in experiment [5] and in experiment [6]. Besides, the result in experiment [7], in [8], in experiment [9], in experiment [11], in experiment [12] and in [13] was inactive. Besides, the result in [14], in experiment [19], in experiment [15] and in [16] was inactive.

In the case of `O=[N+]([O-])C(CO)(CO)CO`, the result in experiment [1], in [18], in experiment [3], in experiment [4], in experiment [5] and in experiment [6] was inactive. Further, the outcome in experiment [7], in [8], in experiment [9], in experiment [11], in [12] and in experiment [13] was inactive. The outcome in [14], in experiment [15] and in experiment [16] was inactive.
